Measurements reported in PubChem BioAssay AID588342 (National Center for Advancing Translational Sciences (NCATS), 2011).
Screen size: about 360,000 compounds; about 25,000 (6.9%) were called active. Not shown: some 9% with an inconclusive outcome. The sample holds actives, similar compounds and a random draw of the others, so the mix is not that of the screen. A number with no mark means an inactive call. Calls follow the shape of the dose curve; as a rule, active = well fitted inhibition curve with a large enough effect; inconclusive = small, poorly fitted or top-dose-only effect; inactive = flat fitted curve, though single readings scatter.

biological target: Luciferin 4-monooxygenase (Photinus pyralis) (UniProt P08659); test: qHTS profiling assay for firefly luciferase inhibitor/activator using purifed enzyme and Km concentrations of substrates (counterscreen for miR-21 project); details: purified FLuc, luminescence inhibition; series mostly up to 57.5 µM; activity change, negative = inhibition: at the top concentration; also: nearly all actives have a fitted effect of over 55% in size;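 as to activity change, negative = inhibition: plate controls were vehicle for no effect and reference inhibitor for full effect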
Sequence (P08659 whole entry, looked up): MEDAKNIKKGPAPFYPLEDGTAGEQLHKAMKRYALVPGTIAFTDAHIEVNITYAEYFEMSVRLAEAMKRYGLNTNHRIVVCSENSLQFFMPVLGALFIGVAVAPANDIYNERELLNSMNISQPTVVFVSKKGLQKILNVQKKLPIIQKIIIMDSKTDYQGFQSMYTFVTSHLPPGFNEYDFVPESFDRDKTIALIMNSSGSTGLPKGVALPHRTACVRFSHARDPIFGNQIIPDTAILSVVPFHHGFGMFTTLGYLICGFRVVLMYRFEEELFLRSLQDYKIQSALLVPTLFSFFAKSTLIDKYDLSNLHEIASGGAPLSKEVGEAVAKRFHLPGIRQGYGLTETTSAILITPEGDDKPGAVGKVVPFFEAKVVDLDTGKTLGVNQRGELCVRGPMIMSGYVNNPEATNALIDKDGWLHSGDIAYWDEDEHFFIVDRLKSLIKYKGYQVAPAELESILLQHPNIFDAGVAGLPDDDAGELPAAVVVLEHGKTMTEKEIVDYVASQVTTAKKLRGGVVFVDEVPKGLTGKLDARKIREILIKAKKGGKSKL
Source text: MLPCN Grant: 1 R21 NS059478-01 (miR-21 grant) Assay Provider: NCGC NCGC Assay Overview: Firefly (Photinus pyralis) luciferase is one of the most commonly used transcriptional reporters for a number of reasons. It is considered one of the more dynamically responsive reporters -that is, responsive to changes in reporter transcription - as it requires no post-translational modifications and is enzymatically active directly after protein synthesis (Wood, 1998). Additionally, the half-life of the luciferase protein is short relative to other reporter-gene products (Wood, 1995). Whereas reporters with long half-lives potentially allow for increased signal due to accumulation of reporter-gene product, once accumulated in the cell, dynamic changes in reporter-gene expression may be difficult to detect(Fan and Wood, 2007; Almond et al., 2004). It has been shown that wild-type P. pyralis luciferase has a half-life of approximately […] hours in mammalian cells (Thompson et al., 1991). Firefly luciferase reporter-gene assays are also generally considered one of the most sensitive assay types (Wood, 1995; Wood, 1998). Although light produced in a bioluminescence reaction is of lower intensity than that produced during fluorescence emission, this is offset by little to no background light inherent to luminescent assays. Thus the luciferase reporter can be expressed at much lower levels than fluorescent proteins while still providing robust signal. # However, it was initially observed, in 1991, by Thompson et al., that compounds that resemble the substrates of firefly luciferase (FLuc) can act as competitive inhibitors of the enzyme, and that these compounds, upon interaction with luciferase in the cell, can actually stabilize the protein and increase its half-life. Accumulated intracellular FLuc protein can be measured as an increase in luminescence signal, upon addition of detection reagents (which contain high concentrations of FLuc substrates) commonly used in high-throughput screening. In cell-based reporter gene assays that use FLuc as the reporter gene to quantitate the potential influence of a given compound against the target biology, this apparent increase in luminescence can mistakenly be interpreted as identification of a compound that is active against the target of interest. This is the case for the miR-21 FLuc reporter gene assay used to identify inhibitors of the miR-21 pathway (PubChem AID 2289) - compounds of interest will inhibit miR-21 biogenesis/expression or activity, and are identified by causing an increase in luminescence, due to increased FLuc translation. However, FLuc inhibitory compounds that stabilize the FLuc protein will give an identical read-out, making it difficult to distinguish compounds that are active against the target from those active against FLuc. Previous profiling work to determine the prevalence of compounds that affect FLuc enzymatic activity (PubChem AID 411) identified that ~3% of the MLSMR library (then at ~72K) inhibited FLuc. […] Since the MLSMR had grown to ~350K compounds, and since it was expected that a significant percentage of compounds found active in the miR-21 FLuc assay would be FLuc inhibitors, the library was screened for activity against FLuc using a biochemical assay of purified FLuc and KM concentrations of FLuc substrates (D-luciferin and ATP).
NCGC Assay Protocol Summary: Reagents: 50mM Tris acetate, pH 7.5; 10mM Mg acetate; 10uM D-luciferin (Sigma #L9504); 10uM ATP; 0.01% Tween-20; 0.05% BSA; 10nM P. pyralis luciferase (Sigma #L9506) Control compounds used were two known firefly luciferase inhibitors (compounds (2) and (5) in Auld et al., 2010), and DMSO. […]

Compound	activity change, negative = inhibition	Potency
COc1cc(OC)cc(-c2nnc(N(C)C(=O)c3ccncc3)s2)c1	-0.199%	
CCC1CCCCN1C(=O)Nc1cccc(NC(=O)N2CCCCC2CC)c1 (stereo unspecified)	-7.69%	
C/C(N)=C(/C#N)C(=O)COC(=O)C1=NN(c2ccccc2)C(=O)CC1	3.91%	
Cc1cccc(N2CCN(C(=O)c3cc4c(=O)oc5ccccc5c4s3)CC2C)c1 (stereo unspecified)	-0.651%	
COc1ccc(NS(=O)(=O)c2cc(NC(=O)/C=C/c3cc(OC)c(OC)c(OC)c3)ccc2N2CCCCC2)cc1	-2%	
CCCCSc1nc2ccccc2[nH]1		16.9 µM (active)
COc1ccc(C2=NN(C(=O)CSc3nnnn3C)C(c3ccco3)C2)cc1 (stereo unspecified)	-0.222%	
CCOCCCn1c(SCC(=O)Nc2ccc(CC)cc2)nc2ccccc2c1=O	-1.15%	
COc1cccc(NC(=O)CSC2=Nc3ccccc3C3=NC(CC(=O)NC4CCCCC4)C(=O)N23)c1 (stereo unspecified)		inactive
CC1(C)Cc2ccccc2/C(=C/C(=O)c2ccccc2)N1	-0.311%	
O=C(c1ccc(Oc2ccc(Cl)cc2)c([N+](=O)[O-])c1)N1CCCC1	7.17%	
CCn1c(SCC(=O)NCC2CCCO2)nc2ccccc21 (stereo unspecified)	2.93%	
Cc1cccc(NC(=O)CSc2nc3c([nH]c4ccccc43)c(=O)n2-c2cc(C)cc(C)c2)c1	3.56%	
Cc1cc(NC(=O)c2cnn3cccnc23)n(-c2ccccc2)n1	3.79%	
Cc1ccc(C)c(NC(=O)C(c2ccccc2)N2CCN(CC(=O)NC3CC3)CC2)c1 (stereo unspecified)	5.73%	
Cc1cc(Cl)c2oc(C(=O)NC(C)c3ccncn3)c(C)c2c1 (stereo unspecified)	2.44%	
NC(=O)c1cc2ccccc2o/c1=N/NC(=O)c1cccc(F)c1	-6.69%	
CCOc1ccc(-n2nc3ccc(NC(=O)c4ccc(OC)c(Cl)c4)cc3n2)cc1	-2.98%	
O=C(O)Cc1ccc(NC(=O)Nc2cccc3ccccc23)cc1	-15.7%	
CCc1cc(C(=O)c2ccc(OC)cc2)c(NC(=O)CN2CCN(C)CC2)s1	2.35%	
COC(=O)c1cccnc1NC(=S)NC(C)C	-19%	
O=C(NCc1ccc(F)cc1)c1ccc2nc(N3CCCCC3)sc2c1	-9.13%	
COc1ccc(CCNC(=O)Cn2c(=O)cc(C(F)(F)F)c3c(C)nn(C)c32)c(OC)c1	7.08%	
CCCCN1C(=O)c2[nH]nc(-c3ccccc3O)c2C1c1cccc(OCc2ccccc2)c1 (stereo unspecified)	1.47%	
COC(=O)c1ccc(NC(=O)c2cnn(-c3ccc(Cl)cc3)c2C2CCN(C(=O)OC(C)(C)C)CC2)cc1	-5.97%	
CSc1ccccc1-c1nnc(-c2ccc(Cl)cc2)o1		5.36 µM (active)

Compound	activity change, negative = inhibition	Potency
C/C(N)=C(/C#N)C(=O)COC(=O)CNS(=O)(=O)c1ccc(C)cc1	2.08%	
CC(=O)c1cccc(NC(=O)Nc2ccc(C)cc2)c1		4.78 µM (active)
CCC(CC)c1nn2cc(-c3ccccc3)nc2s1		0.269 µM (active)
CCOc1ccc(S(=O)(=O)Nc2ccc(C(=O)NCCCN3CCCC3=O)cc2)cc1	0.869%	
Cc1nc(SCC(=O)Nc2ccc(C(=O)O)cc2)n[nH]1	-0.704%	
CCOc1c(Br)cc(/C=C2\C(=O)N(CCC#N)N=C2C)cc1OC	-14.2%	
CCCN(CCC)C(=O)Cn1c(=O)n(-c2ccc(Cl)cc2)c(=O)c2c3c(sc21)CCCCC3	4.78%	
CCc1cc2c(=O)c(-c3ccc(F)cc3)c(C(F)(F)F)oc2cc1OCC(=O)O	-16.5%	
Cc1ccc(S(=O)(=O)CCC(=O)OCC(=O)NCCc2ccc(S(N)(=O)=O)cc2)cc1	0.363%	
Cc1noc(/C=C/N(C)C)c1S(=O)(=O)N1CCCC(C(=O)Nc2cccc(F)c2)C1 (stereo unspecified)	-2.85%	
Cc1noc(C)c1-c1ccc2ncnc(NC(C)c3ccco3)c2c1 (stereo unspecified)	1.6%	
CC(NC(=O)c1cccc(S(=O)(=O)N2CCc3ccccc3C2)c1)c1ccco1 (stereo unspecified)	2.97%	
COc1ccc(NC(=O)C2COc3ccccc3O2)cc1 (stereo unspecified)		16.9 µM (active)
O=C(COC(=O)CCCNC(=O)c1ccc(Cl)cc1)Nc1cc(Cl)ccc1Cl		16.9 µM (active)
Cc1cc(N)n2nc(-c3ccc(C(C)(C)C)cc3)cc2n1		0.601 µM (active)
C/C(=N\Nc1ncc(Cl)cc1Cl)c1cccs1		9.53 µM (active)
Cc1onc(-c2ccc(F)cc2F)c1C(=O)Nc1cccc(C(F)(F)F)c1	-0.0598%	
O=C1CC(NNc2ccccc2)C(=O)N1c1cccc(Cl)c1 (stereo unspecified)	-17.8%	
COc1ccccc1C(=O)NNC(=O)c1ccc(NC(=O)c2ccccc2)cc1	-14%	
Cc1ccc2[nH]c(=O)c(COC(=O)c3ccccn3)cc2c1	11.8%	
Cc1cccc(NC(=O)CN2CCN(CC(=O)NCC3(N4CCCCC4)CCCCC3)CC2)c1C	6.22%	
COc1cccc(NC(=O)Cn2c(=O)cc(C)c3c(C)nn(-c4cccc(F)c4)c32)c1		inactive
Fc1ccccc1/C=C1\CCCC2=C1Nc1ncnn1C2c1ccccc1F (stereo unspecified)	2.39%	
Cc1nn(C(=O)c2c(F)cccc2F)c(C)c1S(=O)(=O)N1CCOCC1	-0.398%	
COc1ccc(-c2cc(C(=O)Nc3sc4c(c3C(N)=O)CCCC4)no2)cc1	-17.3%	
